Screens (PubChem BioAssay)
This is a sample that favours compounds with a hit; in the whole collection about 6.3% have one here.
Spn MK inh: S. pneumoniae mevalonate kinase inhibition; purified MK, PK/LDH-coupled NADH absorbance 340 nm; inhibition, % at 10 µM; hit rate 0.48% among 65,000; AID 555;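 active means ranked among the strongest by inhibition in the single 10 µM screen, a fixed top-ranked set picked for dose follow-up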
DPM-DC inhibit: blocks S. pneumoniae diphosphomevalonate decarboxylase; purified DPM-DC, PK/LDH coupled NADH fluorescence; hit rate 0.49% among 65,000; calls only at 10 µM;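 active means the 320 compounds with the highest percent inhibition in the single-dose primary screen, excluding strongly autofluorescent ones, cut at about 32% in these data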;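 further: kinetic rate of NADH fluorescence loss reporting ADP formed by the decarboxylase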
Fluor 339 460: intrinsic fluorescence of library compounds, ex339/em460 – biochemical, MLSMR library, data from DPM-DC assay, artefact control, profiling panel | hit rate 5.5% among 65,000 | compound autofluorescence, ex339/em460 nm, NADH buffer; stronger effect = higher value; 1 = no-compound wells, NADH background | fluorescence fold increase at 10 µM | AID 709;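 active means at 10 µM, mean starting fluorescence two-fold or more over control wells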;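 further: signal is the first read of a kinetic run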
PMK inhibit: blocks S. pneumoniae phosphomevalonate kinase | hit rate 0.49% among 65,000 | purified PMK, PK/LDH-coupled NADH absorbance 340 nm | inhibition, % at 10 µM;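 active means top-ranked compounds by inhibition in the single 10 µM screen, taking a fixed number of the strongest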;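 further: 0% = full reaction with DMSO carrier and 100% = background rate without enzyme reaction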
A340 absorber: compounds absorbing at 340 nm. compound absorbance at 340 nm, fold over control. fold change at 10 µM. 65,000 tested, under 10 active;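 active means at 10 µM dose, initial 340 nm absorbance at least 2 fold that of control wells; inactive means change under 2 fold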;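 further: initial absorbance extrapolated from kinetic A340 decline of NADH oxidation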
NADH coupling: blocks coupling enzymes of NAD/NADH assays; coupled PK/LDH NADH assays, four targets; IC50, µM (doses to about 10 µM), inactives show at the highest dose inhibition; AID 774; hit rate 0.02% among 65,000;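 active means single-dose screening hits from any of four coupled enzyme assays that gave an IC50 when retested across doses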;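 further: the DPM-DC format reads NADH fluorescence rather than 340 nm absorbance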
The depositor's hits bear a star; i = inactive; x = no result shown; + = active, no number.

SMILES	Spn MK inh	DPM-DC inhibit	Fluor 339 460	PMK inhibit	A340 absorber	NADH coupling
CC(=O)Nc1ccc(S(=O)(=O)Nc2cccc(-c3nc4cc(C)ccc4o3)c2)cc1	3.0	i	1.27	5.0	1.06	4.0%
Cc1ccc(-c2c(C#N)c(N)nc3c2CCCCCC3)o1	2.0	x	2.2*	6.0	0.92	4.0%
CCCOc1ccc(-c2nnc(-c3ccco3)o2)cc1	15.0	i	2.19*	5.0	1.01	7.0%
Oc1cnc2ccccc2c1CN1CCOCC1	0.0	i	1.92	0.0	1	4.0%
COc1cccc(N2CCN(C3CC(=O)N(c4ccc(F)c(Cl)c4)C3=O)CC2)c1 (stereo not given)	6.0	i	1.09	3.0	1.02	4.0%
CCCCc1c(O)n2c(nc3ccccc32)[nH]c1=O	4.0	i	1.04	0.0	1.01	1.0%
COCCCNc1nc2ccccc2nc1NS(=O)(=O)c1cccs1	7.0	i	1.22	16.0	1.12	8.0%
Nc1nnc(CCS(=O)(=O)c2cc(Cl)ccc2Cl)s1	53.0*	i	1.11	0.0	1.04	18.0%
CCn1c(=O)c(C)nn2c3ccccc3nc12	10.0	i	1.08	7.0	1.04	6.0%
Cc1nn(-c2ccccc2)c(C)c1C(=O)OCC(=O)Nc1ccc2c(c1)OCO2	6.0	i	1.05	9.0	1.03	5.0%
Cc1cc2n(n1)C(c1c[nH]c3ccccc13)Nc1ccccc1-2 (stereo not given)	0.0	i	2.35*	0.0	1.1	7.0%
COc1ccc(-c2cc(C(F)(F)F)n3ncc(C(=O)NCC4CCCO4)c3n2)cc1OC (stereo not given)	0.0	i	1.7	0.0	1.14	3.0%
O=c1[nH]c2ccccc2nc1-c1cccs1	0.0	x	4.89*	11.0	1.05	6.0%
CCN1CCN(C(c2ccccc2OC)c2nnnn2C2CCCCC2)CC1 (stereo not given)	14.0	i	1.08	18.0	0.99	11.0%
CCOC(=O)c1c(NC(C)=O)sc2c1CCCNC2=O	4.0	i	1.04	0.0	0.98	1.0%
CC(=O)Nc1cccc(NC(=O)CSc2nnnn2Cc2ccccc2)c1	x	+	0.41	7.0	0.97	35.0%
CCN1CCN(Cc2nc3c(c(=O)n(C)c(=O)n3C)n2CCCc2ccccc2)CC1	12.0	i	1.15	0.0	1.06	4.0%
Nc1c(S(=O)(=O)c2ccccc2)c2nc3ccccc3nc2n1/N=C/c1ccco1	2.0	i	1.75	10.0	1.17	7.0%
CCN(C(=O)c1cc2cc(OC)ccc2oc1=O)c1ccccc1	7.0	i	1.35	10.0	1.05	7.0%
Cc1cc(NC(=O)c2cccc(C(=O)Nc3cc(C)on3)n2)no1	10.0	i	1.07	9.0	1	9.0%
COc1ccc(S(=O)(=O)c2c(N)n(Cc3ccco3)c3nc4ccccc4nc23)cc1	12.0	x	3.82*	16.0	1.06	14.0%
COc1cccc(CNCc2ccccn2)c1OC	53.0*	i	1.08	12.0	1.02	22.0%
O=C(Nc1nnc(-c2ccncc2)s1)C1CCCO1 (stereo not given)	6.0	x	3.69*	0.0	1.15	3.0%
CC1(C)CC(=O)C(C=NCc2ccccn2)=C(O)C1	5.0	i	1.13	0.0	1.01	2.0%
Cc1cccc(C)c1NC(=O)C(c1ccccc1)N1CCN(C(=O)c2ccco2)CC1 (stereo not given)	0.0	+	1.1	18.0	0.99	29.0%
SMILES	Spn MK inh	DPM-DC inhibit	Fluor 339 460	PMK inhibit	A340 absorber	NADH coupling
CN(C)CCN(Cc1ccccc1)c1ccnc(N(C)C)c1C#N	56.0*	i	1.38	7.0	1.1	22.0%
COC(=O)c1[nH]c2cccc(OC)c2c1NC(=O)CN1CCC(C(N)=O)(N2CCCCC2)CC1	5.0	x	3.72*	4.0	1.03	5.0%
CC(C)c1ccc(-c2nc3c([nH]2)c(=O)n(C)c(=O)n3C)cc1	7.0	+	2.51*	0.0	1.03	14.0%
COc1ccc(C(CC(=O)Nc2nccs2)n2cccc2)cc1 (stereo not given)	5.0	i	1.14	10.0	1.02	5.0%
CCC(=O)Nc1ccc2oc(-c3cccc(C)c3)nc2c1	0.0	x	2.33*	0.0	1.07	0.0%
Cc1ccc(S(=O)(=O)N(Cc2cc3cc4c(cc3[nH]c2=O)OCCO4)CC2CCCO2)cc1 (stereo not given)	6.0	x	3.46*	2.0	1.1	4.0%
Cc1cccc(NS(=O)(=O)c2ccc(Oc3ccccc3)cc2)n1	7.0	i	2.94*	8.0	1.03	15.0%
CCc1ccc2[nH]c(=O)c(CN(CCCN3CCOCC3)C(=O)Nc3ccc(Cl)cc3)cc2c1	3.0	i	1.22	10.0	0.99	4.0%
Nc1c(C(=O)OCC2CCCO2)c2nc3ccccc3nc2n1C1CCCCC1 (stereo not given)	6.0	x	2.1*	14.0	1.11	10.0%
CCOc1cc(N2CCOCC2)c(OCC)cc1NC(=O)CN1CCc2ccccc2C1	73.0*	i	1.06	2.0	1.08	25.0%
COc1ccc(N2CCN(c3ccc(NC(=O)C4CCCCC4)cc3C#N)CC2)cc1	1.0	i	2.19*	8.0	1.02	5.0%
COC(=O)/C=c1\sc2ncnn2c1=O	1.0	i	1.02	2.0	1.02	1.0%
COc1cc(CN2CCC(C(=O)N3CCN(c4ccccc4F)CC3)CC2)ccc1O	6.0	i	1.94	0.0	1.06	2.0%
COc1ccc2c(-c3cccnc3)cc(=O)[nH]c2c1	3.0	i	2.13*	11.0	1.02	6.0%
CNC(=O)c1cc2cc(OC)ccc2oc1=N	0.0	i	2.55*	0.0	1.08	4.0%
O=c1c2cccc3c2c(nn1CN1CCOCC1)-c1ccccc1-3	14.0	i	2.43*	7.0	1.09	12.0%
COc1ccc(S(=O)(=O)N2CCN(C(=O)[C@@H]3CCC(=O)N3C3OC(=O)c4ccccc43)CC2)cc1 (stereo not given in full)	10.0	i	1.08	9.0	1.02	6.0%
COc1ccc(-c2cc(C(=O)OCC(=O)N(C)C)c3ccccc3n2)cc1	7.0	+	2.54*	12.0	1.07	19.0%
COc1ccc(Cl)cc1N(CC(=O)N1CCN(Cc2ccccc2)CC1)S(C)(=O)=O	9.0	i	0.8	0.0	1.04	9.0%
COc1ccc(Cl)cc1C(=O)N1CCN=C1SC	4.0	i	1.07	0.0	1.03	1.0%
Cc1ccc(Nc2nc(N)nc(CSc3nnnn3-c3ccccc3)n2)cc1	13.0	i	1.1	16.0	1.07	10.0%
O=C(OCCN1C(=O)c2ccccc2C1=O)c1cccs1	9.0	i	1.08	8.0	1.02	6.0%
Cc1ccc2nc(NC(=O)c3ccc(Cn4cc(Cl)cn4)o3)sc2c1	1.0	i	2.25*	0.0	1.07	0.0%
Cn1c2ccccc2c2ncn(Cc3ccco3)c(=O)c21	8.0	i	2.92*	10.0	1.05	11.0%
Cc1cc2oc(C(=O)NC3CCS(=O)(=O)C3)c(C)c2cc1C (stereo not given)	5.0	i	1.09	1.0	1	3.0%
COC(=O)C(NS(=O)(=O)c1ccc(NC(C)=O)cc1)C(C)C (stereo not given)	8.0	i	1.11	13.0	0.99	7.0%
Cc1ccc2nc(-c3ccc4c(c3)OCCO4)cc(C(=O)O)c2c1	0.0	i	1.2	0.0	1.03	2.0%
Cc1ccc(-c2cn3cccnc3n2)cc1NC(=O)c1ccc(Br)o1	0.0	x	3.47*	17.0	1.02	4.0%
COc1ccc(C(=O)Nn2cc3c(c2-c2ccccc2)c(=O)n(C)c(=O)n3C)cc1	2.0	i	1.37	3.0	1.08	2.0%
CC(=O)c1cc2c(cc1NC(=O)CN1CCCCC1C)OCO2 (stereo not given)	20.0	i	1.26	13.0	1.09	11.0%
